{"source": "PubChem BioAssay (Tox21)", "note": "Values joined by “and” are separate entries in the source; they are usually repeats but may differ in a detail not shown here. Identical values can stand only once. Results filed as inconclusive are left out. Where a call stands in place of a potency, no number is given. Active and inactive are the calls of the source. The call rests on the fitted dose curve."}
{"target": "Acetylcholinesterase (Homo sapiens) (UniProt P22303)", "sequence (P22303 whole entry, looked up)": "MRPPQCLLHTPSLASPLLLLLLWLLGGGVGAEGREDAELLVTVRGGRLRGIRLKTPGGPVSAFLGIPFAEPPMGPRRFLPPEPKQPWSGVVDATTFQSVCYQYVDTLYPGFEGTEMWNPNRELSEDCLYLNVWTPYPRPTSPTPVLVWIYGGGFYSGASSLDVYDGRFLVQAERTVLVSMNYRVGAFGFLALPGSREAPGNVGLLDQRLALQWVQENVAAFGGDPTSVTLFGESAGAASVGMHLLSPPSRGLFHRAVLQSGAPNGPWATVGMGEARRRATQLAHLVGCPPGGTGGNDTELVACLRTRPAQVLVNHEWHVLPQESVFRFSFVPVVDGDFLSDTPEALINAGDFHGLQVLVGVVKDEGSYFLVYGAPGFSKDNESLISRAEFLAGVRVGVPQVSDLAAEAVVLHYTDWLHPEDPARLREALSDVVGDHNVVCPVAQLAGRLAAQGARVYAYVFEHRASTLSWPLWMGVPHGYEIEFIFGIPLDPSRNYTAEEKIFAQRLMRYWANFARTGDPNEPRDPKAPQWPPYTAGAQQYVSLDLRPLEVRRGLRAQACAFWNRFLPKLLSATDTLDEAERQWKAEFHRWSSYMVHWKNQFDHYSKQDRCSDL", "assay": "Acetylcholinesterase (AChE) small molecule antagonists: colormetric cell-based qHTS assay (AID 1347395); further: nearly all actives have a fitted effect of over 30% in size", "conditions": "SH-SY5Y cells AChE activity, colorimetric (Ellman); series mostly up to 115 µM", "in_short": "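Colorimetric readout: DTNB quantifies thiocholine from acetylthiocholine hydrolysed by endogenous AChE of SH-SY5Y cells (2,000/well, plated overnight). Compound pretreatment 30 min, substrate incubation 90 min, both 37 C.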"}
{"smiles": "O=C(O)CCCl", "Potency": "inactive"}
{"smiles": "O=c1oc2cc(O)ccc2c2oc3cc(O)ccc3c12", "Potency": "inactive"}
{"smiles": "CC(C)(c1ccc(Oc2ccc(N)cc2)cc1)c1ccc(Oc2ccc(N)cc2)cc1", "Potency": "inactive"}
{"smiles": "CCCCCCCCCCC=CC1CC(=O)OC1=O", "note": "(configuration not stated)", "Potency": "inactive"}
{"smiles": "Oc1c(Cl)cc(Cl)cc1Sc1cc(Cl)cc(Cl)c1O", "Potency": "inactive"}
{"smiles": "CC1(C)S[C@@H]2[C@H](NC(=O)COc3ccccc3)C(=O)N2[C@H]1C(=O)O", "Potency": "inactive"}
{"smiles": "CCCCC(=O)O", "Potency": "inactive"}
{"smiles": "OC(CCN1CCCCC1)(c1ccccc1)C1CCCCC1", "note": "(configuration not stated)", "outcome": "inactive"}
{"smiles": "O=C1c2ccccc2C(=O)N1CCl", "Potency": "inactive"}
{"smiles": "CCCCCCCCCCCCN1CCCCCC1=O", "Potency": "inactive"}
{"smiles": "OCc1c2ccccc2cc2ccccc12", "Potency": "inactive"}
{"smiles": "Oc1ccccc1F", "Potency": "inactive"}
{"smiles": "Nc1ccc2c(O)cc(S(=O)(=O)O)cc2c1", "Potency": "inactive"}
{"smiles": "CCCN1C=CN(C)C1", "Potency": "inactive"}
{"smiles": "COc1ccc(C(=O)N2CCN(CC(=O)N3CCOCC3)CC2)cc1", "Potency": "inactive"}
{"smiles": "C=COCC1CCC(CO)CC1", "note": "(configuration not stated)", "Potency": "inactive"}
{"smiles": "C[C@]12CCC(=O)C=C1CC[C@@H]1[C@@H]2C(=O)C[C@@]2(C)[C@H]1CC[C@]2(O)C(=O)CO", "Potency": "inactive"}
{"target": "Acetylcholinesterase (Homo sapiens) (UniProt P22303)", "assay": "Acetylcholinesterase (AChE) small molecule antagonists: enzyme-based qHTS assay (AID 1347397); further: nearly all actives have a fitted effect of over 55% in size; further: potency means the concentration at half of the fitted maximal effect", "conditions": "Potency: AChE enzyme activity inhibition; outcome: AChE enzyme activity inhibition; series mostly up to 115 µM", "in_short": "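Colorimetric DTNB readout of acetylthiocholine hydrolysis, 10 min at room temperature, after 30 min room-temperature exposure of 50 mU/mL recombinant human enzyme to compound; DMSO vehicle control.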"}
{"smiles": "C#Cc1ccc(-c2ccccc2F)cc1", "Potency": "inactive"}
{"smiles": "CC(=O)SCc1ccco1", "Potency": "inactive"}
{"smiles": "C=CC(C)(O)CCC=C(C)C", "note": "(configuration not stated)", "Potency": "inactive"}
{"smiles": "CCOC(/C=C(\\C)CCC=C(C)C)OCC", "Potency": "inactive"}
{"smiles": "CC(C)(C)OC(=O)c1cccc(N)c1", "Potency": "inactive"}
{"smiles": "C/C=C/C(=O)OCC(C)C", "Potency": "inactive"}
{"smiles": "NNc1nc(-c2ccccc2)cs1", "Potency": "inactive"}
{"smiles": "CCS(=O)(=O)CCn1c([N+](=O)[O-])cnc1C", "Potency": "inactive"}
{"smiles": "CC(C)(C)NC(N)=O", "Potency": "inactive"}
{"smiles": "C[C@H]1C[C@H]2[C@@H]3CCC4=CC(=O)C=C[C@]4(C)[C@@]3(Cl)[C@@H](O)C[C@]2(C)[C@@]1(O)C(=O)CO", "Potency": "inactive"}
{"smiles": "Oc1ccc(C2(c3ccc(O)c(C4CCCCC4)c3)CCCCC2)cc1C1CCCCC1", "Potency": "inactive"}
{"smiles": "COc1ccccc1C=O", "Potency": "inactive"}
{"smiles": "Nc1ccc(C(=O)Nc2ccccc2N)cc1", "Potency": "inactive"}
{"smiles": "CC(=O)Oc1cccc2c1C(=O)c1c(OC(C)=O)cc(C(=O)O)cc1C2=O", "Potency": "inactive"}
{"smiles": "CCCOc1ccccc1-c1nc2n[nH]nc2c(=O)[nH]1", "Potency": "inactive"}
{"smiles": "CCOC(=O)C1=C[C@]2(CC)CCCN3CCc4c(n1c1ccccc41)[C@@H]32", "Potency": "inactive"}
{"smiles": "CCCSSCCC", "Potency": "inactive"}
{"smiles": "O=C(CCCl)NCc1ccccc1", "Potency": "inactive"}
{"smiles": "C=C[C@H]1CN2CC[C@H]1C[C@H]2[C@H](O)c1ccnc2ccc(OC)cc12", "Potency": "inactive"}
{"smiles": "Cc1ccccc1C(=O)N1CC/C(=N\\OS(=O)(=O)O)c2ccc(Cl)cc21", "Potency": "inactive"}
{"smiles": "CCCCCCCCCCCc1ccccc1", "Potency": "inactive"}
{"smiles": "CC(c1cc(C(C)(C)C)cc(C(C)(C)C)c1O)c1cc(C(C)(C)C)cc(C(C)(C)C)c1O", "Potency": "inactive"}
{"smiles": "CC(C)OC(=O)COc1ccc(Cl)cc1Cl", "Potency": "inactive"}
{"smiles": "O=C(O)CCCl", "Potency": "inactive"}
{"smiles": "O=c1oc2cc(O)ccc2c2oc3cc(O)ccc3c12", "Potency": "inactive"}
{"smiles": "CC(C)(c1ccc(Oc2ccc(N)cc2)cc1)c1ccc(Oc2ccc(N)cc2)cc1", "Potency": "inactive"}
{"smiles": "CCCCCCCCCCC=CC1CC(=O)OC1=O", "note": "(configuration not stated)", "Potency": "inactive"}
{"smiles": "Oc1c(Cl)cc(Cl)cc1Sc1cc(Cl)cc(Cl)c1O", "Potency": "40 µM (active) and 72.2 µM (active) and 56.4 µM (active)"}
{"smiles": "CC1(C)S[C@@H]2[C@H](NC(=O)COc3ccccc3)C(=O)N2[C@H]1C(=O)O", "Potency": "inactive"}
{"smiles": "CCCCC(=O)O", "Potency": "inactive"}
{"smiles": "OC(CCN1CCCCC1)(c1ccccc1)C1CCCCC1", "note": "(configuration not stated)", "outcome": "inactive"}
{"smiles": "O=C1c2ccccc2C(=O)N1CCl", "Potency": "inactive"}
{"smiles": "CCCCCCCCCCCCN1CCCCCC1=O", "Potency": "inactive"}
{"smiles": "OCc1c2ccccc2cc2ccccc12", "Potency": "inactive"}
{"smiles": "Oc1ccccc1F", "Potency": "inactive"}
{"smiles": "Nc1ccc2c(O)cc(S(=O)(=O)O)cc2c1", "Potency": "inactive"}
{"smiles": "CCCN1C=CN(C)C1", "Potency": "inactive"}
{"smiles": "COc1ccc(C(=O)N2CCN(CC(=O)N3CCOCC3)CC2)cc1", "Potency": "inactive"}
{"smiles": "C=COCC1CCC(CO)CC1", "note": "(configuration not stated)", "Potency": "inactive"}
{"smiles": "C[C@]12CCC(=O)C=C1CC[C@@H]1[C@@H]2C(=O)C[C@@]2(C)[C@H]1CC[C@]2(O)C(=O)CO", "Potency": "inactive"}
{"target": "Acetylcholinesterase (Homo sapiens) (UniProt P22303)", "assay": "Acetylcholinesterase (AChE) small molecule antagonists: fluorescence cell-based qHTS assay (AID 1347398); further: nearly all actives have a fitted effect of over 50% in size", "conditions": "SH-SY5Y cells; Potency: AChE activity; outcome: AChE activity; series mostly up to 115 µM", "in_short": "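Cellular AChE activity read as thiocholine from acetylthiocholine hydrolysis, detected by Thiolite Green fluorescence at 490/520 nm after 40 min at room temperature. Compounds were pre-incubated 30 min at 37 C on adherent SH-SY5Y cells.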"}
{"smiles": "C#Cc1ccc(-c2ccccc2F)cc1", "Potency": "inactive"}
{"smiles": "CC(=O)SCc1ccco1", "Potency": "inactive"}
{"smiles": "C=CC(C)(O)CCC=C(C)C", "note": "(configuration not stated)", "Potency": "inactive"}
{"smiles": "CCOC(/C=C(\\C)CCC=C(C)C)OCC", "Potency": "inactive"}
{"smiles": "CC(C)(C)OC(=O)c1cccc(N)c1", "Potency": "inactive"}
{"smiles": "C/C=C/C(=O)OCC(C)C", "Potency": "inactive"}
{"smiles": "NNc1nc(-c2ccccc2)cs1", "Potency": "inactive"}
{"smiles": "CCS(=O)(=O)CCn1c([N+](=O)[O-])cnc1C", "Potency": "inactive"}
{"smiles": "CC(C)(C)NC(N)=O", "Potency": "inactive"}
{"smiles": "C[C@H]1C[C@H]2[C@@H]3CCC4=CC(=O)C=C[C@]4(C)[C@@]3(Cl)[C@@H](O)C[C@]2(C)[C@@]1(O)C(=O)CO", "Potency": "inactive"}
{"smiles": "Oc1ccc(C2(c3ccc(O)c(C4CCCCC4)c3)CCCCC2)cc1C1CCCCC1", "Potency": "inactive"}
{"smiles": "COc1ccccc1C=O", "Potency": "inactive"}
{"smiles": "Nc1ccc(C(=O)Nc2ccccc2N)cc1", "Potency": "inactive"}
{"smiles": "CC(=O)Oc1cccc2c1C(=O)c1c(OC(C)=O)cc(C(=O)O)cc1C2=O", "Potency": "inactive"}
{"smiles": "CCCOc1ccccc1-c1nc2n[nH]nc2c(=O)[nH]1", "Potency": "inactive"}
{"smiles": "CCOC(=O)C1=C[C@]2(CC)CCCN3CCc4c(n1c1ccccc41)[C@@H]32", "Potency": "inactive"}
{"smiles": "CCCSSCCC", "Potency": "inactive"}
{"smiles": "O=C(CCCl)NCc1ccccc1", "Potency": "inactive"}
{"smiles": "C=C[C@H]1CN2CC[C@H]1C[C@H]2[C@H](O)c1ccnc2ccc(OC)cc12", "Potency": "inactive"}
{"smiles": "Cc1ccccc1C(=O)N1CC/C(=N\\OS(=O)(=O)O)c2ccc(Cl)cc21", "Potency": "inactive"}
{"smiles": "CCCCCCCCCCCc1ccccc1", "Potency": "inactive"}
{"smiles": "CC(c1cc(C(C)(C)C)cc(C(C)(C)C)c1O)c1cc(C(C)(C)C)cc(C(C)(C)C)c1O", "Potency": "inactive"}
{"smiles": "CC(C)OC(=O)COc1ccc(Cl)cc1Cl", "Potency": "inactive"}
{"smiles": "O=C(O)CCCl", "Potency": "inactive"}
{"smiles": "O=c1oc2cc(O)ccc2c2oc3cc(O)ccc3c12", "Potency": "inactive"}
{"smiles": "CC(C)(c1ccc(Oc2ccc(N)cc2)cc1)c1ccc(Oc2ccc(N)cc2)cc1", "Potency": "inactive"}
{"smiles": "CCCCCCCCCCC=CC1CC(=O)OC1=O", "note": "(configuration not stated)", "Potency": "inactive"}
{"smiles": "Oc1c(Cl)cc(Cl)cc1Sc1cc(Cl)cc(Cl)c1O", "Potency": "inactive"}
{"smiles": "CC1(C)S[C@@H]2[C@H](NC(=O)COc3ccccc3)C(=O)N2[C@H]1C(=O)O", "Potency": "inactive"}
{"smiles": "CCCCC(=O)O", "Potency": "inactive"}
{"smiles": "OC(CCN1CCCCC1)(c1ccccc1)C1CCCCC1", "note": "(configuration not stated)", "outcome": "inactive"}
{"smiles": "O=C1c2ccccc2C(=O)N1CCl", "Potency": "inactive"}
{"smiles": "CCCCCCCCCCCCN1CCCCCC1=O", "Potency": "inactive"}
{"smiles": "OCc1c2ccccc2cc2ccccc12", "Potency": "inactive"}
{"smiles": "Oc1ccccc1F", "Potency": "inactive"}
{"smiles": "Nc1ccc2c(O)cc(S(=O)(=O)O)cc2c1", "Potency": "inactive"}
{"smiles": "CCCN1C=CN(C)C1", "Potency": "inactive"}
{"smiles": "COc1ccc(C(=O)N2CCN(CC(=O)N3CCOCC3)CC2)cc1", "Potency": "inactive"}
{"smiles": "C=COCC1CCC(CO)CC1", "note": "(configuration not stated)", "Potency": "inactive"}
{"smiles": "C[C@]12CCC(=O)C=C1CC[C@@H]1[C@@H]2C(=O)C[C@@]2(C)[C@H]1CC[C@]2(O)C(=O)CO", "Potency": "inactive"}
